Here are results for eight compounds from PubChem BioAssay (NCI).

The panel holds about 83,000 compounds, 20% with a hit somewhere; the sample as a whole holds those more often.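 Single-concentration screen, 48 h exposure, 96-well plates. Endpoint: percent growth. Below 10 = active.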 Values without a mark were called inactive. Activity calls are given as the source filed them.

Among the test systems are SR leukemia; RPMI-8226 leukemia; OVCAR-8 ovarian; OVCAR-5 ovarian; OVCAR-4 ovarian; SK-OV-3 ovarian; IGROV1 ovarian; OVCAR-3 ovarian; HS 578T breast; NCI/ADR-RES ovarian; T-47D breast; BT-549 breast; MDA-MB-435 melanoma; SW-620 colon; MCF7 breast; HCT-116 colon; HCC-2998 colon; KM12 colon.
Holding throughout (assay): NCI-60 one-dose screen, 48 h (100 = growth as untreated, 0 = no growth, -100 = all killed)
Holding throughout (settings): 10 µM unless noted

With `CC1(C)C(=O)/C(=C\c2ccco2)C[C@]2(C)[C@H]3CC[C@@H]4[C@@H](C(=O)/C=C/c5ccco5)CC[C@@]4(C)[C@]3(C)CC[C@@H]12`, the growth in the experiment on SR leukemia is 71%; in the experiment on RPMI-8226 leukemia, 75.5%; with OVCAR-8 ovarian it was 80.5%; in the experiment on OVCAR-5 ovarian it was 115%; in the experiment with OVCAR-4 ovarian, 83.6%; with SK-OV-3 ovarian, 109%. Further, the growth was 96.2% in the experiment with IGROV1 ovarian; 95.2% in the experiment with OVCAR-3 ovarian; 77.8% in the experiment on HS 578T breast; 95.1% in the experiment with NCI/ADR-RES ovarian; 35% with T-47D breast; 95.7% with BT-549 breast. Also, the growth is 4.33% (active) with MDA-MB-435 melanoma; 71.1% in the experiment with SW-620 colon; 62% in the experiment with MCF7 breast; 61.8% with HCT-116 colon; 108% in the experiment on HCC-2998 colon; 101% in the experiment on KM12 colon.
Regarding `O=C1CCN2C(=O)Nc3ccccc3C2C1` (centres undefined), the growth with SR leukemia is 96.8%; with RPMI-8226 leukemia it was 111%; in the experiment with OVCAR-8 ovarian, 105%; in the experiment on OVCAR-5 ovarian, 90%; in the experiment with OVCAR-4 ovarian, 97.6%; with SK-OV-3 ovarian, 101%. The growth with IGROV1 ovarian was 102%; in the experiment with OVCAR-3 ovarian it was 111%; in the experiment with HS 578T breast it was 103%; in the experiment with NCI/ADR-RES ovarian it was 107%; in the experiment with T-47D breast it was 100%; in the experiment with BT-549 breast, 109%. Moreover, the growth with MDA-MB-435 melanoma was 97.5%; with SW-620 colon it was 99.8%; with MCF7 breast, 95.3%; in the experiment with HCT-116 colon it was 98.6%; in the experiment on HCC-2998 colon, 100%; in the experiment on KM12 colon it was 106%.
For the compound `CC(C)(C)n1cc(-c2ccnc(NCCCNS(=O)(=O)c3ccc(Cl)cc3)c2)c(-c2cccc(F)c2)n1`, the growth with SR leukemia is 32.9%; with RPMI-8226 leukemia, 52.3%; in the experiment with OVCAR-8 ovarian, 84.7%; with OVCAR-5 ovarian, 77.2%; in the experiment with OVCAR-4 ovarian, 90%; in the experiment on SK-OV-3 ovarian, 91.7%. Besides, the growth in the experiment on IGROV1 ovarian is 69.5%; with OVCAR-3 ovarian, 84.2%; in the experiment with HS 578T breast it was 87.9%; with NCI/ADR-RES ovarian, 73.5%; in the experiment with T-47D breast, 46.5%; in the experiment on BT-549 breast, 74.7%. The growth in the experiment on MDA-MB-435 melanoma is 85.6%; in the experiment on SW-620 colon it was 70.2%; with MCF7 breast it was 60.5%; in the experiment on HCT-116 colon it was 51.9%; in the experiment with HCC-2998 colon it was 63.4%; with KM12 colon, 60.5%.
In the case of `O=C1CCC/C=C\C[C@H]2C=C(Cl)C(=O)/C2=C/C[C@H](CCCCC(F)(F)F)OC(=O)CCC/C=C\C[C@H]2C=C(Cl)C(=O)/C2=C/C[C@H](CCCCC(F)(F)F)O1`, the growth in the experiment on SR leukemia is -14.6% [7.5 µM] (active); with RPMI-8226 leukemia it was -14.9% [7.5 µM] (active); in the experiment with OVCAR-8 ovarian it was -4.7% [7.5 µM] (active); in the experiment with OVCAR-5 ovarian, -33.6% [7.5 µM] (active); in the experiment on OVCAR-4 ovarian, 19.7% [7.5 µM]; in the experiment on SK-OV-3 ovarian it was -2.87% [7.5 µM] (active). The growth in the experiment on IGROV1 ovarian is -48.2% [7.5 µM] (active); in the experiment with OVCAR-3 ovarian, -81.3% [7.5 µM] (active); in the experiment with HS 578T breast, 21.8% [7.5 µM]; in the experiment with NCI/ADR-RES ovarian, 12.5% [7.5 µM]; in the experiment with T-47D breast, -7.29% [7.5 µM] (active); in the experiment on BT-549 breast it was -43.8% [7.5 µM] (active). Further, the growth is -14.3% [7.5 µM] (active) in the experiment with MDA-MB-435 melanoma; -30.8% [7.5 µM] (active) in the experiment on SW-620 colon; -38.9% [7.5 µM] (active) with MCF7 breast; -93.4% [7.5 µM] (active) in the experiment on HCT-116 colon; -54.7% [7.5 µM] (active) with HCC-2998 colon; -60.3% [7.5 µM] (active) in the experiment on KM12 colon.
Regarding `Nc1c(C(=O)Nc2c(Cl)cccc2Cl)sc2nc3c(cc12)C(=O)CCC3`, the growth was 36.4% in the experiment on SR leukemia; 65.5% in the experiment on RPMI-8226 leukemia; 62.7% with OVCAR-8 ovarian; 86.5% in the experiment on OVCAR-5 ovarian; 65.6% with OVCAR-4 ovarian; 32.2% with SK-OV-3 ovarian. For the same compound, the growth with IGROV1 ovarian is 71.9%; with OVCAR-3 ovarian, 11.2%; with HS 578T breast, 13.4%; in the experiment on NCI/ADR-RES ovarian it was 17.1%; in the experiment with T-47D breast, 35.7%; in the experiment on BT-549 breast it was 51.5%. The growth in the experiment with MDA-MB-435 melanoma was -37.7% (active); in the experiment with SW-620 colon, 44.5%; in the experiment on MCF7 breast it was 19.3%; in the experiment with HCT-116 colon, 42.9%; with HCC-2998 colon, 69.1%; with KM12 colon, 30.5%.
In the case of `COc1ccc(-c2nc(Nc3ccc(-c4nc5ccccc5[nH]4)cc3)nc(N3CCOCC3)n2)cc1`, the growth in the experiment on SR leukemia was 6.01% (active); in the experiment on RPMI-8226 leukemia, -13.8% (active); in the experiment on OVCAR-8 ovarian it was 39.2%; with OVCAR-5 ovarian, 66.3%; in the experiment on OVCAR-4 ovarian, 59.8%; in the experiment on SK-OV-3 ovarian, 19.6%. Further, the growth with IGROV1 ovarian was 33.7%; with OVCAR-3 ovarian, 5.15% (active); in the experiment with HS 578T breast, -11.9% (active); in the experiment on NCI/ADR-RES ovarian, 34.2%; with T-47D breast it was 16.1%; in the experiment with BT-549 breast, 5.16% (active). In addition, the growth in the experiment with MDA-MB-435 melanoma is -38% (active); in the experiment with SW-620 colon, 3.57% (active); in the experiment on MCF7 breast it was -44.3% (active); in the experiment with HCT-116 colon, 4.8% (active); in the experiment with HCC-2998 colon, -19.8% (active); in the experiment on KM12 colon, 12.4%.
On to `C=C1C(=O)O[C@H]2[C@H]1CC/C(COC(=O)NCc1cc3ccccc3[nH]1)=C\CC[C@@]1(C)O[C@@H]21`, for which the growth in the experiment with SR leukemia is -2.88% (active); with RPMI-8226 leukemia it was -32.8% (active); in the experiment with OVCAR-8 ovarian, 6.1% (active); in the experiment on OVCAR-5 ovarian, 26.2%; with OVCAR-4 ovarian, -0.221% (active); in the experiment on SK-OV-3 ovarian, 86.7%. For the same compound, the growth is -20.5% (active) with IGROV1 ovarian; -54.4% (active) in the experiment on OVCAR-3 ovarian; 79.3% with HS 578T breast; 71.4% in the experiment with NCI/ADR-RES ovarian; -43.1% (active) in the experiment with T-47D breast; -24.2% (active) in the experiment with BT-549 breast. Also, the growth is 2.87% (active) in the experiment with MDA-MB-435 melanoma; -37.8% (active) with SW-620 colon; 0.667% (active) in the experiment on MCF7 breast; -81.9% (active) in the experiment with HCT-116 colon; 98.3% in the experiment with HCC-2998 colon; 81% in the experiment with KM12 colon.
On to `Brc1ccc2c(c1)c(-c1nc(-c3c[nH]c4ncccc34)cs1)cn2CCCN1CCCCC1`, for which the growth with SR leukemia is -47.5% (active); with RPMI-8226 leukemia, -47.9% (active); in the experiment with OVCAR-8 ovarian, 1.18% (active); with OVCAR-5 ovarian it was 32.3%; with OVCAR-4 ovarian it was 48.4%; in the experiment with SK-OV-3 ovarian, 63.1%. Also, the growth is 6.09% (active) in the experiment on IGROV1 ovarian; -64.3% (active) in the experiment with OVCAR-3 ovarian; 52.1% with HS 578T breast; 13.4% in the experiment with NCI/ADR-RES ovarian; 45% with T-47D breast; 72.8% in the experiment on BT-549 breast. Further, the growth in the experiment with MDA-MB-435 melanoma was -84% (active); in the experiment with SW-620 colon it was -63.5% (active); with MCF7 breast it was -68.1% (active); with HCT-116 colon it was -62.7% (active); in the experiment on HCC-2998 colon, 34.8%; in the experiment with KM12 colon, 14.5%.
